# In PubChem BioAssay (EPA / NIEHS):
# “And” between values parts separate entries of the source, which are not always exact repeats. Equal values may be shown once. Records with an inconclusive call do not appear. A structure can be active in one record and inactive in another. The source made the active and inactive calls. The calls were made as follows, unless noted: active = hit-call score of the fitted dose curve at least 0.9, where 1 is the maximum; inactive = score below 0.9.
# How the values were obtained:
# [1] = target: Estrogen receptor (Homo sapiens) (UniProt P03372); experiment: CCTE_Deisenroth_AIME_384WELL_LUC_Active: CCTE's 384-well Estrogen Receptor Transactivation Assay with AIME metabolic competence (ERTA luciferase; metabolism positive), Deisenroth Lab (AID 2284030; active = hit-call score of the fitted dose curve at least 0.9, where 1 is the maximum)
# Summary of the method: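 Test chemicals (10-point series, 0.002 - 200 uM) were preincubated 2 hours with alginate-immobilized phenobarbital/beta-naphthoflavone-induced male Sprague Dawley rat liver S9; conditioned medium then went onto VM7Luc4E2 breast cells for 24 hour. Luciferase gain-of-signal fitted relative to 17beta-estradiol.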
# [2] = CCTE_Shafer_MEA_dev_firing_rate_mean: CCTE's Neural Network Formation Assay for Mean Firing Rate, Shafer Lab (AID 2284031)
# Summary of the method: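 Developing rat cortical networks on MEA plates undergo 12-day compound exposure. Firing frequency, averaged across active electrodes, is integrated as area under the curve over four recording days, referenced to DMSO.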
# [3] = CCTE_Shafer_MEA_dev_per_burst_spike_percent: CCTE's Neural Network Formation Assay for Percent of Spikes in a Burst, Shafer Lab (AID 2284032);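 as to AC50: fitted as a decrease in burst spike percentage below DMSO baseline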
# Summary of the method: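 Rat primary cortical neurons on 16-electrode MEA wells, dosed from plating day 0 for 12 days with renewal on DIV 5 and 9; spikes-in-bursts percentage averaged over bursting electrodes, collapsed as AUC across days 5, 7, 9, 12; loss direction versus DMSO.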
# [4] = CCTE_Deisenroth_AIME_384WELL_CTox_Active: Cytotoxicity Assessment (CTOX) in CCTE's 384-well Estrogen Receptor Transactivation Assay with AIME metabolic competence (metabolism positive), Deisenroth Lab (AID 2284037; active = hit-call score of the fitted dose curve at least 0.9, where 1 is the maximum;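 also: activity means signal loss indicating cell death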)
# Summary of the method: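 VM7Luc4E2 breast cells received medium pre-incubated 2 h with chemical over alginate microspheres holding induced male Sprague Dawley rat liver S9; viability read 24 h later by protease-substrate fluorescence. Loss of signal, bidirectional fit, 0.002–200 uM.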
# [5] = CCTE_Deisenroth_AIME_384WELL_CTox_Inactive: Cytotoxicity Assessment (CTOX) in CCTE's 384-well Estrogen Receptor Transactivation Assay without AIME metabolic competence (metabolism negative), Deisenroth Lab (AID 2284039; active = hit-call score of the fitted dose curve at least 0.9, where 1 is the maximum;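 also: cell viability via live-cell protease substrate cleaved to fluorescent probe; cells exposed 24 h to medium preincubated 2 h with alginate-water beads without S9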)
# Summary of the method: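 Metabolism-negative arm: chemicals (10-point, 0.002 - 200 uM) preincubated 2 h with alginate-water lids, medium moved onto VM7Luc4E2 cells for 24 h. Fluorescent live-cell protease readout; bidirectional curve fit.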
# [6] = CCTE_Shafer_MEA_dev_active_electrodes_number: CCTE's Neural Network Formation Assay for Number of Active Electrodes, Shafer Lab (AID 2284040; active = hit-call score of the fitted dose curve at least 0.9, where 1 is the maximum;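 as to AC50: potency for loss of active electrodes versus DMSO so lower counts are hits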)
# Summary of the method: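 Rat cortical primary cultures, 1.5 x 10^5 cells/well, PEI-coated MEA, laminin drop. Continuous exposure DIV 0–12; full media/compound change DIV 5, 9. Readout: electrodes with mean firing ≥5 spikes/min; AUC across days; loss vs DMSO.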
# [7] = target: Estrogen receptor (Homo sapiens) (UniProt P03372); experiment: CCTE_Deisenroth_AIME_384WELL_LUC_Shift: CCTE's 384-well Estrogen Receptor Transactivation Assay with AIME metabolic competence data shift (ERTA luciferase; difference in metabolism positive and negative), Deisenroth Lab (AID 2284041);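 also: shift is response with S9 minus without S9 so positive means metabolism raised ER signal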
# Summary of the method: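 Here, parent compounds undergo 2 h phase I metabolism by PB/BNF-induced rat S9 before 24 h transactivation in VM7Luc4E2 cells; the curve models S9-positive minus S9-negative response over a 10-point series.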
# [8] = CCTE_Shafer_MEA_dev_burst_rate: CCTE's Neural Network Formation Assay for Burst Rate, Shafer Lab (AID 2284042)
# Summary of the method: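 Cells plated, treated day 0; recorded DIV 5, 7, 9, 12; fed and re-treated DIV 5, 9. Endpoint: bursts per recording time, active-electrode well mean, trapezoidal AUC, fitted in decreasing direction against DMSO baseline.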
# [9] = CCTE_Shafer_MEA_dev_per_burst_interspike_interval: CCTE's Neural Network Formation Assay for Burst Interspike Interval, Shafer Lab (AID 2284044);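 also: mean spike spacing inside bursts as AUC over recordings on days 5 7 9 12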
# Summary of the method: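 Rat cortical primary cultures, 16 electrodes/well; compound from plating, renewed with full media change DIV 5 and 9. Spikes via adaptive detector; per-burst ISI well-mean over active bursting electrodes; AUC of DIV 5/7/9/12 recordings; loss-direction fit vs DMSO.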
# [10] = CCTE_Shafer_MEA_dev_burst_duration_mean: CCTE's Neural Network Formation Assay for Mean Burst Duration, Shafer Lab (AID 2284045)
# Summary of the method: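 Primary rat cortical neurons on PEI-coated 16-electrode MEA wells, exposed from plating through day 12 with compound renewed at DIV 5 and 9; spontaneous activity recorded days 5, 7, 9, 12. Well-mean burst duration collapsed as trapezoidal AUC, fitted for loss versus DMSO.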
# [11] = CCTE_Shafer_MEA_dev_interburst_interval_mean: CCTE's Neural Network Formation Assay for Mean Interburst Interval, Shafer Lab (AID 2284046);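 also: well-mean interburst interval of bursting electrodes as AUC over four recording days; curve fitted for decrease in interburst interval relative to DMSO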
# Summary of the method: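 Developing rat cortical networks on 48-well MEAs receive compound from the day of plating. Burst intervals from each active electrode are averaged per well, and AUC over the recording days is fitted in the negative direction against DMSO.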
# [12] = CCTE_Shafer_MEA_dev_inter_network_spike_interval_mean: CCTE's Neural Network Formation Assay for Mean Inter-network Spike Interval, Shafer Lab (AID 2284047)
# Summary of the method: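 Rat cortical cultures, 1.5 x 10^5 cells/well on 48-well MEA plates; continuous exposure days 0–12, medium and compound refreshed DIV 5, 9. Mean time between consecutive network-spike peaks; AUC across DIV 5/7/9/12; DMSO baseline, negative fitting direction.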
# [13] = CCTE_Shafer_MEA_dev_network_spike_number: CCTE's Neural Network Formation Assay for Number of Network Spikes, Shafer Lab (AID 2284048);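 also: synchronized bursts across electrodes counted on days 5 7 9 12 and integrated as AUC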
# Summary of the method: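 Primary rat cortical neurons were seeded at 1.5 x 10^5 cells/well on PEI-coated 16-electrode MEA wells with laminin, exposed from plating day 0, compound renewed at DIV 5 and 9. Network spikes were recorded on days 5, 7, 9, 12 and summarized as trapezoidal AUC versus DMSO.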
# [14] = CCTE_Shafer_MEA_dev_network_spike_peak: CCTE's Neural Network Formation Assay for Mean Number of Electrodes in Network Spike, Shafer Lab (AID 2284049);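 as to AC50: fitted for loss of signal meaning fewer electrodes in network spikes than DMSO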
# Summary of the method: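 Continuous 12-day exposure of rat cortical cultures, starting at plating, on MEA plates. Endpoint: electrodes participating in network-spike peaks, AUC across DIV 5–12, DMSO as negative control.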
# [15] = CCTE_Shafer_MEA_dev_per_network_spike_spike_number_mean: CCTE's Neural Network Formation Assay for Mean Number of Spikes in a Network Spike, Shafer Lab (AID 2284053);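 as to AC50: fitted as decrease in spikes per network spike relative to DMSO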
# Summary of the method: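 Continuous twelve-day exposure of developing rat cortical networks grown over 16 microelectrodes per well; spontaneous firing is captured at four time points, and the per-network-spike spike number is integrated over development by trapezoidal AUC.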
# [16] = CCTE_Shafer_MEA_dev_per_network_spike_spike_percent: CCTE's Neural Network Formation Assay for Percent of Spikes in a Network Spike, Shafer Lab (AID 2284054)
# Summary of the method: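 Primary rat cortical neurons on 16-electrode MEA wells (PEI-coated, laminin at plating), exposed from day 0 with renewal at DIV 5 and 9; spikes within 0.05 s of network-spike peaks over total spikes, AUC across days 5, 7, 9, 12.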
# [17] = CCTE_Shafer_MEA_acute_synchrony_index: CCTE's Neural Acute Assay for Synchrony, Shafer Lab (AID 2284027);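 also: network synchrony index of spontaneous spiking in primary rat cortical neurons on MEAs; fitted for loss of signal so actives lower synchrony relative to DMSO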
# Summary of the method: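 Spontaneous firing of mature rat cortical networks is captured extracellularly on microelectrode arrays at 37 C, with wells needing ≥10 active electrodes. Each compound (0.03-40 uM) is judged by the change in synchrony index from baseline over 40 min.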
# [18] = test system: DIO2 (gene 1734); experiment: CCTE_GLTED_hDIO2: CCTE's human Deiodinase 2 (DIO2) Inhibition Assay, Great Lakes Toxicology and Ecology Division (GLTED) Lab (AID 2284050; active = hit-call score of the fitted dose curve at least 0.9, where 1 is the maximum)
# Summary of the method: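 In this cell-free test, chemicals are exposed to human deiodinase type 2 for 3 hours. Released iodide is determined spectrophotometrically via the Sandell-Kolthoff method, and signal loss relative to DMSO is fitted.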
# [19] = CCTE_Deisenroth_AIME_96WELL_CTox_Active: Cytotoxicity Assessment (CTOX) in CCTE's 96-well Estrogen Receptor Transactivation Assay with AIME metabolic competence (metabolism positive), Deisenroth Lab (AID 2284028; active = hit-call score of the fitted dose curve at least 0.9, where 1 is the maximum)
# Summary of the method: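 Chemicals (0.002–200 uM) were first incubated 2 h with alginate-immobilized phenobarbital/beta-naphthoflavone-induced male rat liver S9; conditioned medium then went onto VM7Luc4E2 cells for 24 h, with viability read by protease-substrate fluorescence, fitted bidirectionally.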
# [20] = CCTE_Deisenroth_AIME_96WELL_CTox_Inactive: Cytotoxicity Assessment (CTOX) in CCTE's 96-well Estrogen Receptor Transactivation Assay without AIME metabolic competence (metabolism negative), Deisenroth Lab (AID 2284029; active = hit-call score of the fitted dose curve at least 0.9, where 1 is the maximum)
# Summary of the method: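 Chemicals (10-point series, 0.002-200 uM) were incubated 2 h with alginate-water microspheres lacking S9. The conditioned medium was then transferred onto VM7Luc4E2 cells for 24 h. Viability was measured by protease-substrate cleavage to a fluorescent probe, with loss of signal fitted bidirectionally; n≥4 experimental replicates.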
# Sequence of Estrogen receptor (Homo sapiens) (P03372 whole entry, looked up): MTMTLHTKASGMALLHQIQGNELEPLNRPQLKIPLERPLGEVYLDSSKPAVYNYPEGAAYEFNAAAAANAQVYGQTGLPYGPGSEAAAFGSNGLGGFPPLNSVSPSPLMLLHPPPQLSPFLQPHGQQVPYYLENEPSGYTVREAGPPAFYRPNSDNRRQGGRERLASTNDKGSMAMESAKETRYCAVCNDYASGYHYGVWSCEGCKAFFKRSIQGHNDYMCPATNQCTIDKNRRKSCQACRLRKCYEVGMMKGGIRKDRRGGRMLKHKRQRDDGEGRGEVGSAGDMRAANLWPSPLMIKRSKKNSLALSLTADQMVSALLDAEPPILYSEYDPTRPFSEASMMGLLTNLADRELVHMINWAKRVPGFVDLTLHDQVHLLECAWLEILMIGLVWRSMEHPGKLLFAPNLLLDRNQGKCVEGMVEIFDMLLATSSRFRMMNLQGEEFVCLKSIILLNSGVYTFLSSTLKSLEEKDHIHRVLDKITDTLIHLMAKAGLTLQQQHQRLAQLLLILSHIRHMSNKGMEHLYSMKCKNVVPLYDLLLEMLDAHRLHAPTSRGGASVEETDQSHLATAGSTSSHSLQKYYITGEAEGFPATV
structure (smiles),measurement,setting,value
O=S(=O)(O)C(F)(F)C(F)(F)C(F)(F)C(F)(F)C(F)(F)C(F)(F)F,outcome,[1],inactive
same,outcome,[2],inactive
same,outcome,[3],inactive
same,outcome,[4],inactive
same,outcome,[5],inactive
same,AC50,[6],3.97 µM (active)
same,outcome,[6],inactive
same,outcome,[7],inactive
same,outcome,[8],inactive
same,outcome,[9],inactive
same,outcome,[10],inactive
same,outcome,[11],inactive
same,outcome,[12],inactive
same,outcome,[13],inactive
same,AC50,[14],9.07 µM (active)
same,outcome,[14],inactive
same,outcome,[15],inactive
same,outcome,[16],inactive
Cc1cc(-c2ccc(N)c(C)c2)ccc1N,AC50,[1],11.9 µM (active)
same,outcome,[4],inactive
same,outcome,[5],inactive
same,outcome,[7],inactive
CCCCCCCCCC[N+](C)(C)CCCCCCCCCC,AC50,[17],14.4 µM (active)
same,AC50,[18],62.7 µM (active)
Cc1ccccc1O,outcome,[1],inactive
same,outcome,[5],inactive
C1CC2OC2CC1C1CO1 (stereo unspecified),outcome,[1],inactive
same,outcome,[5],inactive
same,outcome,[7],inactive
Cc1ccc(O)c(C)c1,outcome,[1],inactive
same,outcome,[7],inactive
O=C(O)C(F)(F)C(F)(F)C(F)(F)C(F)(F)C(F)(F)C(F)(F)C(F)(F)C(F)(F)C(F)(F)F,AC50,[18],100 µM (active) and 71.6 µM (active)
C[C@]12CCC(=O)C=C1CC[C@@H]1[C@@H]2CC[C@@]2(C)[C@H]1CC[C@]2(C)O,AC50,[1],1.8 µM (active)
same,AC50,[7],5.67 µM (active)
c1cc2ccc3cccc4ccc(c1)c2c34,outcome,[19],inactive
same,outcome,[20],inactive
same,outcome,[1],inactive
same,outcome,[2],inactive
same,outcome,[3],inactive
same,outcome,[4],inactive
same,AC50,[5],0.0782 µM (active)
same,outcome,[6],inactive
same,outcome,[7],inactive
same,outcome,[8],inactive
same,outcome,[9],inactive
same,outcome,[10],inactive
same,outcome,[11],inactive
same,outcome,[12],inactive
same,outcome,[13],inactive
same,outcome,[14],inactive
same,outcome,[15],inactive
same,outcome,[16],inactive
Cc1ccccc1CO[C@@H]1C[C@@]2(C(C)C)CC[C@]1(C)O2,outcome,[4],inactive
same,outcome,[5],inactive
O=C(O)C(F)(F)C(F)(F)C(F)(F)C(F)(F)C(F)(F)C(F)(F)C(F)(F)C(F)(F)F,outcome,[1],inactive
same,outcome,[2],inactive
same,outcome,[3],inactive
same,AC50,[4],146 µM (active)
same,AC50,[5],164 µM (active)
same,outcome,[7],inactive
same,outcome,[8],inactive
same,outcome,[9],inactive
same,outcome,[10],inactive
same,outcome,[11],inactive
same,outcome,[12],inactive
same,outcome,[13],inactive
same,outcome,[14],inactive
same,AC50,[18],46.1 µM (active)
same,outcome,[15],inactive
same,outcome,[16],inactive
NS(=O)(=O)C(F)(F)C(F)(F)C(F)(F)C(F)(F)C(F)(F)C(F)(F)C(F)(F)C(F)(F)F,outcome,[2],inactive
same,AC50,[3],15 µM (active)
same,outcome,[3],inactive
same,AC50,[6],6.65 µM (active)
same,outcome,[6],inactive
same,outcome,[8],inactive
same,outcome,[9],inactive
same,outcome,[10],inactive
same,outcome,[11],inactive
same,outcome,[12],inactive
same,outcome,[13],inactive
same,AC50,[14],26.7 µM (active)
same,outcome,[14],inactive
same,AC50,[15],15 µM (active)
same,outcome,[15],inactive
same,AC50,[16],4.59 µM (active)
same,outcome,[16],inactive
Cc1cc2c3c(c1)C(c1ccccc1)=N[C@@H](NC(=O)c1ccncc1)C(=O)N3CC2,outcome,[1],inactive
same,outcome,[5],inactive
same,outcome,[7],inactive
OCC(O)CO,AC50,[1],0.0002 µM (active)
same,outcome,[1],inactive
same,outcome,[4],inactive
same,outcome,[5],inactive
same,AC50,[7],0.00051 µM (active)
same,outcome,[7],inactive
